Laboratory results as given in PubChem BioAssay (NCI).
About 83,000 compounds went through this panel and 20% of them were active in at least one assay; those are over-represented in the sample as a whole.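 Testing used 96-well plates and a 48-hour single-concentration exposure. Example: -40 means 40% of the starting cells died.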 The source made the active and inactive calls. The calls were made as follows: active = growth percent below 10; inactive = the rest.

Experiments:
Experiment in all cases: NCI-60 one-dose screen, 48 h (100 = growth as untreated, 0 = no growth, -100 = all killed)
Settings in all cases: 10 µM unless noted
SK-MEL-2 melanoma = system: SK-MEL-2 melanoma
EKVX NSCLC = system: EKVX NSCLC
SN12C renal = system: SN12C renal
UO-31 renal = system: UO-31 renal
TK-10 renal = system: TK-10 renal
ACHN renal = system: ACHN renal
A498 renal = system: A498 renal
CCRF-CEM leukemia = system: CCRF-CEM leukemia
MOLT-4 leukemia = system: MOLT-4 leukemia
CAKI-1 renal = system: CAKI-1 renal

Measured: growth

CN(/C(N)=N/N=C/c1c2ccccc2cc2ccccc12)C1CCCCC1
inactive: SK-MEL-2 melanoma 85.8% | EKVX NSCLC 50.5% | SN12C renal 54.7% | UO-31 renal 33.5% | TK-10 renal 59.3% | ACHN renal 52.7% | A498 renal 50.3% | CCRF-CEM leukemia 29.1% | MOLT-4 leukemia 14.2%

O=C(Nc1cccc(-c2ccc(N3CCOCC3)nn2)c1)Nc1cccc(C(F)(F)F)c1
inactive: SK-MEL-2 melanoma 70% | EKVX NSCLC 63.7% | SN12C renal 66.6% | UO-31 renal 74.9% | TK-10 renal 70.6% | ACHN renal 65.7% | A498 renal 80.3% | CCRF-CEM leukemia 26% | MOLT-4 leukemia 22.9%

N=C(N)c1ccc(-c2ccc(-c3ccc(Cl)cc3Cl)s2)cc1
active: ACHN renal -28% | CCRF-CEM leukemia -3.15% | MOLT-4 leukemia -24.3%
inactive: SK-MEL-2 melanoma 104% | EKVX NSCLC 63.5% | SN12C renal 16% | UO-31 renal 21.8% | TK-10 renal 110% | A498 renal 86.3%

CCCn1cc2c(=O)nc3sc(Cc4ccccc4)c(C)n3c2n1
inactive: SK-MEL-2 melanoma 93.7% | EKVX NSCLC 104% | SN12C renal 104% | UO-31 renal 78.5% | TK-10 renal 92.9% | ACHN renal 109% | A498 renal 100% | CCRF-CEM leukemia 92.3% | MOLT-4 leukemia 78%

Nc1ncnc2c1c(-c1cccc(Cl)c1)nn2CC(=O)N1CCOCC1
inactive: SK-MEL-2 melanoma 106% | EKVX NSCLC 104% | SN12C renal 100% | UO-31 renal 80.7% | TK-10 renal 97% | ACHN renal 95.6% | A498 renal 118% | CCRF-CEM leukemia 102% | MOLT-4 leukemia 110%

COc1ccc(-c2cc(-c3cccnc3)nc3sc4c(=O)[nH]c(-c5ccc(Cl)cc5)nc4c23)cc1OC
inactive: SK-MEL-2 melanoma 95.7% | EKVX NSCLC 90% | SN12C renal 89.5% | UO-31 renal 78.1% | TK-10 renal 104% | ACHN renal 93.4% | A498 renal 91.2% | CCRF-CEM leukemia 80.3% | MOLT-4 leukemia 37.6%

C#CCNC(=O)[C@H](CC)[C@H]1CC[C@H](C)[C@H]([C@@H](C)[C@H](O)[C@H](C)C(=O)[C@H](CC)C2O[C@]3(C=CC(=O)[C@]4(CC[C@@](C)([C@H]5CC[C@](O)(CC)[C@H](C)O5)O4)O3)[C@H](C)C[C@@H]2C)O1 (stereo partly drawn)
inactive: SK-MEL-2 melanoma 45% | EKVX NSCLC 51.3% | SN12C renal 48.7% | UO-31 renal 47.9% | TK-10 renal 87.1% | ACHN renal 45% | A498 renal 38.5% | CCRF-CEM leukemia 27.3% | MOLT-4 leukemia 32.4%

Cc1ccc2c(n1)C(=O)C(Br)=C(CC(C)C)C2=O
inactive: SK-MEL-2 melanoma 110% | EKVX NSCLC 104% | SN12C renal 98.8% | UO-31 renal 87.2% | TK-10 renal 115% | ACHN renal 68.6% | A498 renal 106% | CCRF-CEM leukemia 24.2% | MOLT-4 leukemia 19.5%

O=c1c2cnn(-c3ccccc3)c2n2c(CN3CCOCC3)nnc2n1-c1ccccc1
inactive: SK-MEL-2 melanoma 79.1% | EKVX NSCLC 102% | SN12C renal 104% | UO-31 renal 87.6% | TK-10 renal 71.4% | ACHN renal 95.2% | A498 renal 106% | CCRF-CEM leukemia 96.8% | MOLT-4 leukemia 100%

Cc1ccc(-c2nc([P+](c3ccccc3)(c3ccccc3)c3ccccc3)c(S(=O)(=O)c3ccc(C)cc3)o2)cc1
active: SN12C renal 3.91% | TK-10 renal 2.83% | ACHN renal -13.4% | A498 renal -0.861% | CCRF-CEM leukemia -6.52% | MOLT-4 leukemia -3.24%
inactive: SK-MEL-2 melanoma 22.1% | EKVX NSCLC 22.6% | UO-31 renal 14.9%

Cc1cc(=O)oc2cc(OCc3nn4c(Nc5nc6ccccc6s5)c(-c5ccccc5)nc4s3)ccc12
inactive: SK-MEL-2 melanoma 108% | EKVX NSCLC 88.4% | SN12C renal 91.4% | UO-31 renal 83.6% | TK-10 renal 128% | ACHN renal 100% | A498 renal 91.1% | CCRF-CEM leukemia 40.7% | MOLT-4 leukemia 97.5%

CN(C)CC1CCC(CN(C)C)C1=O (stereo not drawn)
inactive: SK-MEL-2 melanoma 96.8% | EKVX NSCLC 133% | SN12C renal 106% | UO-31 renal 85.4% | TK-10 renal 92.1% | ACHN renal 110% | A498 renal 103% | CCRF-CEM leukemia 27.9% | MOLT-4 leukemia 64.4%

COc1ccc(OC)c(Nc2nnc(-c3ccc(O)c(OC)c3)o2)c1
active: A498 renal 6.18%
inactive: SK-MEL-2 melanoma 96.3% | EKVX NSCLC 82.5% | SN12C renal 34% | UO-31 renal 20.3% | TK-10 renal 14.8% | ACHN renal 37.9% | CCRF-CEM leukemia 88.6% | MOLT-4 leukemia 60.8%

Cc1ccc2c(Cn3cc(CSc4nc5ccccc5o4)nn3)cc(=O)oc2c1
inactive: SK-MEL-2 melanoma 106% | EKVX NSCLC 92.1% | SN12C renal 102% | UO-31 renal 91.1% | TK-10 renal 122% | ACHN renal 103% | A498 renal 90% | CCRF-CEM leukemia 93.4% | MOLT-4 leukemia 108%

CCOC(=O)C1=C(c2ccccc2)N=C2SC=C(c3ccc(Cl)cc3)N2C1c1ccc(Br)cc1 (stereo not drawn)
inactive: SK-MEL-2 melanoma 96.4% | EKVX NSCLC 73.9% | SN12C renal 84.5% | UO-31 renal 73.2% | TK-10 renal 103% | ACHN renal 87.3% | A498 renal 46.7% | CCRF-CEM leukemia 78.4% | MOLT-4 leukemia 39%

CCN(CC)CCCCCNc1cc(OC(=O)c2ccc(Cl)cc2)cc2cccnc12
inactive: SK-MEL-2 melanoma 103% | EKVX NSCLC 104% | SN12C renal 96.8% | UO-31 renal 94.7% | TK-10 renal 106% | ACHN renal 106% | A498 renal 95.6% | CCRF-CEM leukemia 108% | MOLT-4 leukemia 72.6%

CN1CCc2nc3sc(C(N)=O)c(N)c3c(-c3cccs3)c2C1
active: UO-31 renal 4.13% | ACHN renal 8.41% | A498 renal -1.55%
inactive: SK-MEL-2 melanoma 27.3% | EKVX NSCLC 47.7% | SN12C renal 29.1% | TK-10 renal 43% | CCRF-CEM leukemia 19.3% | MOLT-4 leukemia 62.1%

O=C(N(c1ccccc1)c1ccccc1)n1cc(I)c2nc(Cl)nc(Cl)c21
active: CCRF-CEM leukemia 4.32% | MOLT-4 leukemia 2.48%
inactive: SK-MEL-2 melanoma 70.5% | EKVX NSCLC 71.1% | SN12C renal 34.8% | UO-31 renal 54.4% | TK-10 renal 86.8% | ACHN renal 57.9% | A498 renal 67.9%

CCN(CC)CC(O)COc1c(Br)c(Br)c(Br)c2c1OC(C)(C)C2 (stereo not drawn)
active: A498 renal -86.9%
inactive: SK-MEL-2 melanoma 338% | EKVX NSCLC 105% | SN12C renal 79.4% | UO-31 renal 91.2% | TK-10 renal 58.4% | ACHN renal 97.9% | CAKI-1 renal 17.6% | CCRF-CEM leukemia 45.8% | MOLT-4 leukemia 22.3%

O=C(Nc1ccccc1)Nc1ncnc2c1ncn2-c1ccc(Cl)cc1
inactive: SK-MEL-2 melanoma 107% | EKVX NSCLC 86.7% | SN12C renal 63.1% | UO-31 renal 70.3% | TK-10 renal 58.9% | ACHN renal 69.5% | CAKI-1 renal 93.9% | A498 renal 91% | CCRF-CEM leukemia 94.2% | MOLT-4 leukemia 84.2%

O=C(Nc1cccc(-c2ccc(Cl)c(C(F)(F)F)c2)c1)C1CCN(Cc2cccc3cccnc23)CC1
active: SN12C renal 4.06% | UO-31 renal 2.47% | ACHN renal -90.6% | CCRF-CEM leukemia 4.08% | MOLT-4 leukemia -9.69%
inactive: SK-MEL-2 melanoma 31.6% | EKVX NSCLC 34.6% | TK-10 renal 80.6% | A498 renal 58.7%

O=C(/C=C/c1cccs1)Nc1ncc(Cc2ccccc2F)s1
inactive: SK-MEL-2 melanoma 46.5% | EKVX NSCLC 26.1% | SN12C renal 41.3% | UO-31 renal 36.2% | TK-10 renal 49.6% | ACHN renal 31.5% | CCRF-CEM leukemia 14.4% | MOLT-4 leukemia 26%
active: A498 renal 4.45%

CCCCNC(=O)CC1=C(C)/C(=C/c2[nH]c(-c3ccc[nH]3)cc2OC)N=C1C
active: UO-31 renal -5.12% | A498 renal 3.74% | MOLT-4 leukemia 7.6%
inactive: SK-MEL-2 melanoma 22.1% | EKVX NSCLC 36.4% | SN12C renal 35.3% | TK-10 renal 33.5% | ACHN renal 13.7% | CCRF-CEM leukemia 27.2%

COc1ccc(/C=C/C(=O)c2ccc(Nc3ccnc4cc(Cl)ccc34)cc2)cc1
inactive: SK-MEL-2 melanoma 64.1% | EKVX NSCLC 85.8% | SN12C renal 97.8% | UO-31 renal 90% | TK-10 renal 141% | ACHN renal 98.8% | A498 renal 115% | MOLT-4 leukemia 22.9%
active: CCRF-CEM leukemia -52.1%

CCC(=O)Oc1ccc(-c2ccccc2)cc1Br
inactive: SK-MEL-2 melanoma 110% | EKVX NSCLC 102% | SN12C renal 104% | UO-31 renal 102% | TK-10 renal 101% | ACHN renal 113% | A498 renal 63.5% | CCRF-CEM leukemia 102% | MOLT-4 leukemia 111%

CCO/C=N/C1=C(C#N)C(c2ccc(Cl)cc2)c2sc3c(F)cccc3c2O1 (stereo not drawn)
inactive: SK-MEL-2 melanoma 14.2% | EKVX NSCLC 75.7% | SN12C renal 79.7% | UO-31 renal 66% | TK-10 renal 88.1% | ACHN renal 92.3% | A498 renal 56.5% | CCRF-CEM leukemia 38.1% | MOLT-4 leukemia 71.5%

O=C(Nc1cccc2ccccc12)NC1CC1
inactive: SK-MEL-2 melanoma 121% | EKVX NSCLC 109% | SN12C renal 106% | UO-31 renal 88% | TK-10 renal 117% | ACHN renal 101% | A498 renal 112% | CCRF-CEM leukemia 97.5% | MOLT-4 leukemia 92.6%

CCOC(=O)c1c2c(n3cccc(F)c13)C(=O)c1ncccc1C2=O
inactive: SK-MEL-2 melanoma 72.4% | EKVX NSCLC 27.7% | SN12C renal 25.6% | TK-10 renal 36.8% | A498 renal 24% | CCRF-CEM leukemia 67.3% | MOLT-4 leukemia 69.3%
active: UO-31 renal -28.5% | ACHN renal 7%

CCN(CC)CCn1c2ccc(OC)cc2c2sc3cc(OC)ccc3c(=O)c21
inactive: SK-MEL-2 melanoma 63.5% | EKVX NSCLC 41.3% | SN12C renal 24.6% | TK-10 renal 49.2% | A498 renal 15.6% | CCRF-CEM leukemia 15%
active: UO-31 renal 8.29% | ACHN renal -38.8% | MOLT-4 leukemia 3.81%
